High-throughput results deposited in PubChem by National Center for Advancing Translational Sciences (NCATS).
In the library only some 6.4% were active in any assay of this set; here they are far more common.
RORg inh: qHTS for inhibitors of ROR gamma transcriptional activity; AID 2551, 2010; Drosophila S2 Gal4-RORgamma UAS-luciferase reporter, 20 h; 5.4% of 310,000 active; Nuclear receptor ROR-gamma (Mus musculus), P51450; Potency, µM (doses to about 53.6 µM), without a hit: top-dose activity change, negative = inhibition, actives largely listed as inhibitors; note: nearly all actives have a fitted effect of over 60% in size
Target sequence (P51450 whole entry, looked up, the tested form may be a part): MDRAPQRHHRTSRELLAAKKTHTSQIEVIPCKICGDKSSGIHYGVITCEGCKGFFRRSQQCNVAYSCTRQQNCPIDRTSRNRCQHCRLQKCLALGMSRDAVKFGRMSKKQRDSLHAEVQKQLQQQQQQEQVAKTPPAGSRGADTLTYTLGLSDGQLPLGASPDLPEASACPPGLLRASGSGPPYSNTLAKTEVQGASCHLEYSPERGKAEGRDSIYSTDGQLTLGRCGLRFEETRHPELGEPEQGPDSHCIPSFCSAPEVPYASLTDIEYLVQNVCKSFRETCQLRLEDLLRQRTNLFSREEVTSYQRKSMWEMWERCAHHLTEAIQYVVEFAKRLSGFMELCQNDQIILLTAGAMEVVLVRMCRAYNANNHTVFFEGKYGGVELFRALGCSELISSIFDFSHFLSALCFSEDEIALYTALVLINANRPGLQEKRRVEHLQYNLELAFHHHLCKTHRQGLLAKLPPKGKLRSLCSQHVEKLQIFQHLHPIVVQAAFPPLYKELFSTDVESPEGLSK
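Stably transfected Drosophila Schneider cells are the test system, with ROR gamma fused to Gal4 and luciferase under UAS control; luminescence is read after 20 hr of 700 uM copper sulfate induction at ambient temperature.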
VP16 counter: VP16 counterscreen qHTS for inhibitors of ROR gamma transcriptional activity. Potency, µM (series often up to 53.6 µM), for inactives: top-dose activity, negative = inhibition, hits mostly inhibitors. 3.5% of 310,000 active. Drosophila S2 Gal4-VP16 UAS-luciferase, luminescence, 20 h. AID 2546, 2010;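 note: Gal4-VP16 expression switched on by copper sulfate through the metallothionein promoter; nearly all actives have a fitted effect of over 50% in size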
Luc counter: Counterscreen for Luciferase (Kinase-Glo TM) Inhibition | Kinase-Glo luciferase, ATP luminescence, 8 min | 0.28% of 200,000 active | Luciferin 4-monooxygenase (Photuris pensylvanica), Q27757 | Potency, µM (highest dose often 38.3 µM), for inactives: at the highest dose activity change, negative = inhibition, most hits filed as inhibitors | AID 1379, 2008; note: nearly all actives have a fitted effect of over 60% in size
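Inhibition of Kinase-Glo luciferase light generation was assessed at 10 uM ATP in pH 7.2 imidazole buffer, with luminescence measured after eight minutes at ambient temperature.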
Numbers without * were called inactive; ? = inconclusive; · = no result shown; [ ] = another dose, or the depositor's remark. Calls come from the whole dose curve; as a rule, active = well fitted curve in the direction sought with a large enough effect; inconclusive = small, poorly fitted or top-dose-only effect, or another doubt; inactive = no such curve, though single readings can be large; an effect the other way counts as inactive or inconclusive. % is set by controls: 0 for no effect and ±100 for the full control effect; potency is the fitted concentration of half-maximal effect.

SMILES | RORg inh | VP16 counter | Luc counter
Cc1[nH]n(-c2ccccc2)c(=O)c1C=NCc1ccco1 | -35% | 6% | 0%
N=c1sccn1CC(=O)NC(c1ccccc1)c1ccccc1 | -1% | -7% | -3%
COC(=O)[C@@]1(Cc2ccc(F)cc2)[C@@H]2[C@@H](CC(=O)[C@H]2CC(=O)C(=O)N(C)C)CN1C(=O)c1ccccc1 | ? | -9% | 10%
COc1ccc(CCC(=O)OCC(=O)Nc2ccc(OC)c(OC)c2)cc1OC | -7% | 6% | ·
CCCC(=O)Oc1ccc(-c2nccc(C(OC)OC)n2)cc1 | 22% | -7% | 3%
O=C(COc1ccc([N+](=O)[O-])cc1)Nc1nnc(-c2cccnc2)s1 | 14% | 7% | ·
Cc1ccc(NC(=S)NC(=O)c2ccc(Br)o2)c(C)c1 | 2.2µM* | ? | -2%
COc1ccccc1N1CCN(C(=O)CN(C)S(=O)(=O)c2cc(C)ccc2OC)CC1 | 5% | 7% | -2%
Cc1cccc(NC(=S)NC2CCCC2)n1 | 0.35µM* | 2.8µM* | 4%
Cc1ccc(S(=O)(=O)NCc2ccncc2)cc1C(=O)NCC(C)C | 20% | -10% | ·
COc1ccc(-c2nc3cnc(N4CCNCC4)nc3n(C3CC3)c2=O)cc1 | -21% | 3% | 1%
O=C(N=C1SC2CS(=O)(=O)CC2N1c1ccc(Br)cc1)C1CCCO1 (centres undefined) | 6% | -2% | ·
O=c1c2ccccc2cnn1Cc1n[nH]c(=S)n1-c1ccc(Cl)cc1 | ? | ? | 3%
O=C(Nc1ccc(S(=O)(=O)N2CCCCC2)cc1)c1ccc(CN2CCc3ccccc3C2)cc1 | ? | 4.5µM* | 1%
COC(=O)[C@@]1(Cc2ccccc2)[C@H]2c3cc(C(=O)N4CCCC4)n(Cc4ccc(C(F)(F)F)nc4)c3C[C@H]2CN1C(=O)c1ccccc1 | 4% | 8% | 0%
CCn1cc(C(=O)N[C@@H](CCSC)C(=O)NCCCn2ccnc2)c(=O)c2cc3c(cc21)OCO3 | 5% | -4% | ·
C[C@H](NC(=O)c1nc[nH]c1C(=O)NCCCCCNC(=O)OC(C)(C)C)C(=O)OC(C)(C)C | -52% | -11% | ·
CCN(CC)S(=O)(=O)c1ccc(C(=O)Nc2cc(C)cc(C)c2)cc1 | 1% | 11% | -6%
O=C(O)c1ccc2c(=O)[nH]c(CCl)nc2c1 | 9% | 2% | 0%
COc1ccc(S(=O)(=O)N2CC(C)N(C(=O)N(C)C)C2C)cc1 (centres undefined) | -2% | -2% | ·
O=C(NCCCN1CCOCC1)C(=O)N/N=C/c1cccc2ccccc12 | 7% | -2% | ·
O=C(NCc1cccnc1)c1ccc(-c2ccc(Cl)cc2)o1 | ? | -12% | -4%
Cc1cc(-c2nnc(SCC(=O)Nc3nc(-c4ccc(Cl)cc4)cs3)o2)no1 | 14µM* | ? | ·
Cc1cc(Nc2ncc(Cl)cc2Cl)n(-c2ccccc2C)n1 | 8.9µM* | ? | 5%
CCCCCC(=O)NC(=S)Nc1ccc(NC(=O)c2ccco2)cc1 | 10µM* | ? | 0%
SMILES | RORg inh | VP16 counter | Luc counter
OC[C@@H]1O[C@@H](N2CCN([C@@H]3O[C@@H](CO)[C@@H](O)[C@H](O)[C@H]3O)CC2)[C@@H](O)[C@H](O)[C@H]1O | · | · | -1%[7.66 µM]
CNC(=S)N(CCc1c(C)[nH]c2ccc(C)cc12)Cc1cccs1 | 11µM* | ? | 1%
CC(=O)NCCNc1nc(-c2ccccc2C(F)(F)F)nc2ccccc12 | 15% | 7% | 4%
CC(Cc1cccs1)NC(=O)Nc1ccc(F)cc1 (centres undefined) | 16% | 4% | 5%
CCCCn1c(-c2sccc2C)n[nH]c1=S | 5µM* | 11µM* | -3%
Cc1ccc(/C=N/Nc2cc(C)nc(N3CCOCC3)n2)cc1 | 24% | -6% | ·
Cc1nnc(N/N=C/c2ccccc2O)n1N | 1.3µM* | ? | -1%
CC1=NN(c2ccccc2)C(=O)/C1=C/C=C/c1ccc(N(C)C)cc1 | -12% | -12% | 13µM*
Cc1nn(C)c(Cl)c1CN1CCC(CO)(CC2CCCCO2)CC1 (centres undefined) | 2% | 4% | 2%
Cc1snc(SCC(=O)c2ccc(F)cc2)c1C#N | -5% | -6% | -2%
CN(CC(=O)Nc1cccc(Cl)c1)S(=O)(=O)c1ccc2[nH]c(=O)oc2c1 | -1% | -7% | ·
CC(=O)N1CCc2cc(C(=O)CN3CCN(c4ccccn4)CC3)ccc21 | -44% | 1% | ·
COc1ccccc1NC(=S)NCc1ccccn1 | ? | ? | -4%
O=C(NNc1ccccn1)C(c1ccccc1)c1ccccc1 | -21% | -7% | 1%
CN(Cc1ccccc1)S(=O)(=O)c1ccc(NC(=S)NC(=O)C2CCCC2)cc1 | 5µM* | ? | 1%
Cn1ncc(C(N)=O)c1NC(=S)NC(=O)c1ccc(Br)o1 | 12% | -10% | 2%
COc1ccc(NC(=O)N2CCCC3(CCN(S(=O)(=O)c4ccccc4)CC3)C2)cc1 | -25% | -1% | -2%
C=CCNC(=O)c1ccc(OC)cc1 | -14% | -4% | ·
COc1ccc(-n2c(=S)[nH]c3cc(C(=O)Nc4ccc(OC)c(OC)c4)ccc3c2=O)cc1 | -15% | -22% | -1%
Cc1nc2ccc(Br)cn2c1NC(C)(C)C | 14µM* | ? | 2%
COc1ccc(S(=O)(=O)Nc2ccc3c(c2)OCO3)cc1OC | ? | 3% | 0%
Cc1nn(-c2ccccc2)c(Cl)c1/C=N/NC(=O)CNc1n[nH]c(=O)[nH]c1=O | -11% | -5% | 0%
CCCCC/C=C\C/C=C\C/C=C\CCCCCCC(=O)NCC(=O)O | 15% | 8% | 2%
Cc1noc2ncnc(Sc3c(Cl)cccc3Cl)c12 | -111% | 16µM* | 12%
O=C1C=C[C@@H](O)[C@H]2[C@@H]3C(=O)N(c4cccc(Oc5ccccc5)c4)C(=O)[C@@H]3CC[C@H]12 | -17%[10 µM] | 3%[10 µM] | ·
SMILES | RORg inh | VP16 counter | Luc counter
COc1ccc(-c2ccc(C(C)=O)cc2)cc1C1C2C=CCCC2(C)C(=O)N1Cc1ccccc1 (centres undefined) | 29% | -10% | ·
CCNc1ncc2ncc(=O)n(CCOC)c2n1 | -29% | -3% | ·
CC[C@@]1(O)C[C@H](O[C@H]2C[C@@H](N(C)C)[C@@H](O[C@H]3C[C@@H](O)[C@@H](O[C@H]4CCC(=O)[C@@H](C)O4)[C@@H](C)O3)[C@@H](C)O2)c2c(cc3c(c2O)C(=O)c2c(O)cccc2C3=O)[C@H]1C(=O)OC | 0.32µM* | 0.56µM* | ·
CCN(CC)C(=O)c1ccc2c(=O)n(CCOC)c(=S)[nH]c2c1 | -11% | -10% | -4%
CCCNC(=S)N(Cc1ccccc1)Cc1nc2ccccc2c(=O)[nH]1 | 13µM* | ? | 0%
Cc1nc([N+](=O)[O-])c(Br)n1CC(=O)c1ccc(F)cc1 | 7.9µM* | -14%[10 µM] | -1%
S=C(NCc1ccco1)Nc1cccc(Cl)c1 | 1.8µM* | 7.1µM* | 3%
CC1=NN(C(=O)CSCc2ccccc2)C(O)(c2ccccc2)C1 (centres undefined) | ? | 13µM* | -1%
COc1ccc(OCc2cccc(C(=O)Nc3cc(C)on3)c2)cc1 | 63% | ? | -1%
Cc1c(C(=O)N2CCC(C)CC2)sc2ncn(CC(=O)N3CCC(C)CC3)c(=O)c12 | 1% | 16% | ·
